Assay outcomes: PubChem, National Center for Advancing Translational Sciences (NCATS)
Shiga inhibitor – A qHTS for Small Molecule Inhibitors of Shiga Toxin | 9.2% of 290,000 active | inhibition, % at 38.7 µM | AID 2315, 2010 | Vero cells, Shiga toxin protein synthesis inhibition reporter; in the data active = inhibition mostly above about 28%, no sharp cut-off; inactive = mostly below about 43%; also: 0% is about no effect
Pf growth 96h – Primary qHTS for delayed death inhibitors of the malarial parasite plastid, 96 hour incubation; P. falciparum luciferase reporter growth, 96 h; Potency, µM (titrated, usually from 28.7 µM), for the others: at the top dose activity change, negative = inhibition, hits mostly inhibitors; 6.9% of 320,000 active; also: potency is read from the fitted curve at half-maximal effect; % is scaled to controls: 0 for no effect and ±100 for the full control effect
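P. falciparum expressing integrated firefly luciferase, in erythrocytes at 2% hematocrit, 0.05% parasitemia, incubated with compounds 96 h at 37 C, 5% CO2. Growth inhibition read as loss of luminescence; two-generation exposure targets delayed-death apicoplast inhibitors.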
Pf growth 48h – Primary qHTS for delayed death inhibitors of the malarial parasite plastid, 48 hour incubation; Potency, µM (top dose mostly 28.7 µM), without a hit: at the top dose activity change, negative = inhibition, most hits filed as inhibitors; P. falciparum luciferase growth in erythrocytes, 48 h; AID 504832, 2011; 5.9% of 310,000 active; also: potency is read from the fitted curve at half-maximal effect; % is scaled to controls: 0 for no effect and ±100 for the full control effect
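Luciferase-expressing parasites in RBCs, 2% Hct / 0.1% parasitemia final; RPMI 1640 + 0.5% Albumax; 37 C, 5% CO2, one generation; luminescence read-out, lower signal = inhibition.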
SARS PLP yeast – qHTS of Yeast-based Assay for SARS-CoV PLP | S. cerevisiae expressing SARS-CoV PLpro, growth rescue | Potency, µM (top dose mostly 32.9 µM), for inactives: at the top dose activity, positive = growth rescue, usual class: activators | 0.19% of 330,000 active | AID 485353, 2010; calls by dose curve; also: potency is read from the fitted curve at half-maximal effect; 0% is about no effect; nearly all actives have a fitted effect of over 55% in size
NS1 function inh – qHTS Assay for Inhibitors of Influenza NS1 Protein Function; Potency, µM (doses to about 46.1 µM), for the others: at the highest dose activity, positive = more growth; 0.4% of 270,000 active; AID 2326, 2010; calls by dose curve; also: potency is read from the fitted curve at half-maximal effect; actives are rising curves; nearly all actives have a fitted effect of over 50% in size
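Compounds were scored for reversing the slow growth caused by influenza A NS1 in S. cerevisiae, measured by optical density at 600 nm. Assay medium contained 2% galactose at pH 6.0; NS1-free yeast of the same strain were the positive control.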
Cycloheximide cs – Cycloheximide Counterscreen for Small Molecule Inhibitors of Shiga Toxin. cell reporter, cycloheximide protein synthesis inhibition counterscreen. 12% of 300,000 active. max response, %; in the data active = max response mostly above about 13%, no sharp cut-off; inactive = mostly below about 14%; also: read at 38.3 µM for the half of the compounds with a filed dose; 0% is about no effect
* = called active by the depositor. Compounds with a hit are over-represented: about 21% of the library has one in this group of screens. Unless noted, calls follow the shape of the dose curve; as a rule, active = well fitted inhibition curve with a large enough effect; inconclusive = small, poorly fitted or top-dose-only effect, or another doubt; inactive = no such curve, though single readings can be large or run the other way.

For Cc1cc(C)cc(NC(=O)C(=S)NCc2ccccc2)c1 the results were Shiga inhibitor 1, Pf growth 96h 2%, Pf growth 48h 1%, SARS PLP yeast 1%, NS1 function inh 3% and Cycloheximide cs 11.
For CCn1ccnc1CN(C)C(=O)CCc1nnc(CCC2CCCCC2)o1 the results were Shiga inhibitor 23, Pf growth 96h 29%, Pf growth 48h inconclusive, SARS PLP yeast -1%, NS1 function inh -5% and Cycloheximide cs -3.
`Cc1ccccc1-c1cc(C(=O)NCc2ccc3c(c2)OCO3)nn1CC1CC(c2cccc([N+](=O)[O-])c2)=NO1` (stereo not given) gave SARS PLP yeast -3%.
`CC1CCN(C(=O)C2CC(c3ccc(F)cc3)=NO2)CC1` (stereo not given) gave Shiga inhibitor 98*, Pf growth 48h 71%, SARS PLP yeast 0%, NS1 function inh -11% and Cycloheximide cs 36*.
`CCCN1C(=O)C2(OCCO2)c2cc(Cl)ccc21` gave Shiga inhibitor -1, Pf growth 96h 7%, Pf growth 48h 11%, SARS PLP yeast 2%, NS1 function inh -13% and Cycloheximide cs -1.
Screening NNC(=O)c1cc2c(ccc3ccccc32)o1 returned Shiga inhibitor 2, Pf growth 96h 16%, Pf growth 48h 9%, SARS PLP yeast 1%, NS1 function inh 7% and Cycloheximide cs -1.
Screening COC(=O)c1cccc(C23CC4(C2)[C@H](CN(Cc2cccnc2)[C@@H]4c2ccccc2)C3c2ccccc2)c1 (stereo not given in full) returned Shiga inhibitor -2, Pf growth 96h 5.9µM*, Pf growth 48h 12µM*, SARS PLP yeast -6%, NS1 function inh -2% and Cycloheximide cs 1.
CCc1ccc(OCCNC(=O)OCc2ccccc2)cc1 was read as Shiga inhibitor 40, Pf growth 96h 28%, Pf growth 48h 19%, SARS PLP yeast -1%, NS1 function inh -17% and Cycloheximide cs -2.
Screening CCOC(=O)c1nnn(-c2nonc2N)c1-c1ccc(Cl)cc1 returned Shiga inhibitor -7, Pf growth 96h inconclusive, Pf growth 48h 12µM*, SARS PLP yeast 0% and Cycloheximide cs 5.
`CNc1cc2c(Nc3cccc(Br)c3)ncnc2cn1` gave Shiga inhibitor -4 and Cycloheximide cs -3.
Screening O=C(Oc1ccc(-c2cn3c(n2)SCC3)cc1)c1ccccc1 returned Shiga inhibitor 11, Pf growth 48h -16%, SARS PLP yeast -5%, NS1 function inh -4% and Cycloheximide cs 12*.
For Cc1ccc(NC(=O)C2CCN(S(=O)(=O)c3ccc(N4CCCC4=O)cc3)CC2)cc1Cl the results were Shiga inhibitor -1, Pf growth 96h 5.9µM*, Pf growth 48h inconclusive, SARS PLP yeast 13%, NS1 function inh -22% and Cycloheximide cs -3.
Screening CCOC(=O)N1CCN(C(=O)/C(=C/c2cccs2)NC(=O)c2cccs2)CC1 returned Shiga inhibitor -10, Pf growth 96h 3%, Pf growth 48h 17%, SARS PLP yeast 1%, NS1 function inh 11% and Cycloheximide cs -1.
For COc1ccc(/C=C2/C(=O)N=C(N)N2C)cc1OC the results were Shiga inhibitor 11, Pf growth 96h 12µM*, Pf growth 48h 2%, SARS PLP yeast -4%, NS1 function inh 9% and Cycloheximide cs 1.
Screening N#CC1=C(SCC(=O)Nc2ccc(C(=O)O)cc2)NC(=O)CC1c1ccco1 (stereo not given) returned Shiga inhibitor -3, Pf growth 96h 16%, Pf growth 48h 38%, SARS PLP yeast -2%, NS1 function inh 1% and Cycloheximide cs 10.
`O=C(OCc1cccnc1)C1=Cc2ccccc2OC1` gave Shiga inhibitor 40*, Pf growth 96h 11%, Pf growth 48h 7%, SARS PLP yeast -1%, NS1 function inh -7% and Cycloheximide cs 23.
Screening O=C(Oc1oc(-c2ccco2)nc1C=Nc1ccccc1)c1ccco1 returned Shiga inhibitor 39*, Pf growth 96h 41%, Pf growth 48h 55%, SARS PLP yeast 0%, NS1 function inh -3% and Cycloheximide cs 16*.
`CCCn1c(CNc2ccc(Br)cc2)nc2ccccc21` gave Shiga inhibitor 39, Pf growth 96h 49%, SARS PLP yeast -23%, NS1 function inh -113% and Cycloheximide cs 17*.
For CCOC(=O)c1nnn(-c2nonc2N)c1-c1ccc(F)cc1 the results were Shiga inhibitor 14, Pf growth 96h 3%, Pf growth 48h 12µM*, SARS PLP yeast -6% and Cycloheximide cs 6.
Cc1ccc(OCC(=O)NNC(=O)c2ccoc2C)c(Br)c1 was read as Shiga inhibitor 23, Pf growth 96h 12%, Pf growth 48h 35%, SARS PLP yeast 10%, NS1 function inh 9% and Cycloheximide cs 8.
`COc1ccccc1NC(=O)c1c[nH]c2ccccc12` gave Shiga inhibitor 52*, Pf growth 96h 57%, Pf growth 48h 54%, SARS PLP yeast -1%, NS1 function inh -38% and Cycloheximide cs 34*.
Screening COc1cccc(-c2nnc(SCc3nc4ccccc4s3)n2C)c1 returned Shiga inhibitor 16, Pf growth 96h inconclusive, SARS PLP yeast 1%, NS1 function inh 1% and Cycloheximide cs 24*.
Screening CC(=O)N(C)c1ccc(NC(=S)Nc2ccccc2)cc1 returned Shiga inhibitor 12, Pf growth 96h 7%, Pf growth 48h 20%, SARS PLP yeast 4%, NS1 function inh 13% and Cycloheximide cs 1.
Screening CC(C)(C)C1CCC(=NOC(=O)c2ccc(F)cc2)CC1 (stereo not given) returned Shiga inhibitor 15, Pf growth 96h 10µM*, Pf growth 48h inconclusive, SARS PLP yeast -19% and Cycloheximide cs 11.
Screening CC(=O)Nc1cccc(C(=O)N/N=C/c2cccc(C)n2)c1 returned Shiga inhibitor 23, Pf growth 96h 105%, Pf growth 48h 7%, SARS PLP yeast 0%, NS1 function inh 7% and Cycloheximide cs 14.
Screening COC(=O)c1ccc(Oc2nc(SC)nc(N(C)C)n2)cc1 returned Shiga inhibitor -6, Pf growth 96h -15%, Pf growth 48h -22%, SARS PLP yeast -1%, NS1 function inh -6% and Cycloheximide cs 6.
Screening COC(=O)c1cn(C(=O)c2cc(Br)ccc2Cl)c2ccccc12 returned Shiga inhibitor -5, Pf growth 96h 68%, Pf growth 48h inconclusive, SARS PLP yeast 0%, NS1 function inh 10% and Cycloheximide cs -4.
